MCF10A rereplic – DNA re-replication induction in MCF 10a cells | MCF 10A DNA re-replication, Hoechst nuclear intensity, 48 h | Potency, µM (titrated, usually from 46.1 µM), for the others: at the highest dose activity, positive = re-replication, hits mostly activators | 2.9% of 350,000 active | AID 624296; also: % of control where 0% means no effect; nearly all actives have a fitted effect of over 50% in size
12-LOX inh – blocks human arachidonate 12S-lipoxygenase; purified 12hLO, xylenol orange hydroperoxide absorbance; Potency, µM (highest dose often 108 µM), inactives show at the top dose activity change, negative = inhibition, actives largely listed as inhibitors; 1.1% of 580,000 active; AID 1671190; also: % is scaled to controls: 0 for no effect and ±100 for the full control effect
Target sequence (P18054 whole entry, looked up): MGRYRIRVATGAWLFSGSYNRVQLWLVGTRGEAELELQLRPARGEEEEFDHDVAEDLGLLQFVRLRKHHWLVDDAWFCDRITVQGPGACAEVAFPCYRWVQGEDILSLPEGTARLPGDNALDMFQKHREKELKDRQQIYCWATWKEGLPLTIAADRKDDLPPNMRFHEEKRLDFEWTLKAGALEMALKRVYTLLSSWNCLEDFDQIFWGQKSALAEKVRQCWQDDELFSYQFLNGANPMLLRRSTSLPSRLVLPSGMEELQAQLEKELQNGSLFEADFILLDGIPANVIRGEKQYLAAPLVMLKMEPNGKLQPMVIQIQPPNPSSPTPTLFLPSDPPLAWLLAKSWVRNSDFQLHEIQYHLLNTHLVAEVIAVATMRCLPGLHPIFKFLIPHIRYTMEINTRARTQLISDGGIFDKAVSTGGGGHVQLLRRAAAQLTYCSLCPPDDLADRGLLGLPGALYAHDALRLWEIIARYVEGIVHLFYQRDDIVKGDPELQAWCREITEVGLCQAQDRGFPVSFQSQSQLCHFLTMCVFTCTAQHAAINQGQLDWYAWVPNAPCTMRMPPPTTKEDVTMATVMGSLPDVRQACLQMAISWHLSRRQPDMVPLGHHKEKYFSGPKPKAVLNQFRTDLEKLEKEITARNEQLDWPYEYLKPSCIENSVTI
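Purified human 12hLO at 150 nM in 25 mM Hepes, 0.01% Triton X-100, pH 7.0, preincubated 15 min at room temperature with compound. Reaction started with 40 uM arachidonic acid, 30 min at room temperature. Hydroperoxide measured by Fe-xylenol orange, 573/405 nm absorbance ratio.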
SW480 rerep – inducers of DNA re-replication in SW480 colon cancer cells. SW480 DNA re-replication, Hoechst DNA content imaging, 48 h. Potency, µM (series often up to 46.1 µM), without a hit: at the top dose re-replication activation, hits mostly activators. 1.8% of 340,000 active; also: % of control where 0% means no effect; nearly all actives have a fitted effect of over 55% in size
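Hoechst fluorescence of nuclei (405 nm excitation, 500-530 nm emission) measured by plate-scanning imager after 48 hr compound exposure at 37 C; re-replication scored as increased number of nuclei with elevated intensity.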
KB-3-1 cytotox – kills parental KB-3-1 adenocarcinoma cells | KB-3-1 viability, CellTiter-Glo ATP luminescence, 72 h | Potency, µM (doses to about 46.1 µM), most hits filed as cytotoxic | 1.4% of 400,000 active | AID 1347075; also: % is scaled to controls: 0 for no effect and ±100 for the full control effect; nearly all actives have a fitted effect of over 60% in size
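Cytotoxicity measured as CellTiter-Glo luminescence after 72 h at 37 C. Compound titrations were pinned onto drug-naive KB-3-1 parental adenocarcinoma cells grown in DMEM with 10% FBS, and normalized data fitted to concentration-response curves.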
KB-V1 MDR tox – KB-V1 MDR subline cytotoxicity; KB-V1 MDR cells viability, CellTiter-Glo, 72 h; Potency, µM (titrated, usually from 46.1 µM), actives largely listed as cytotoxic; 3.4% of 400,000 active; AID 1347076; also: % is scaled to controls: 0 for no effect and ±100 for the full control effect; nearly all actives have a fitted effect of over 60% in size
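Compound-treated KB-V1 multidrug-resistant cells, 72 h, 37 degrees C; viability by CellTiter-Glo. Fitted qHTS curves give the values.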
PINK1 expr mod – PINK1 expression modulation; AID 624263; 0.2% of 410,000 active; PINK1 immunofluorescence, high-content cytometry, 24 h; Potency, µM (doses to about 76.6 µM), for inactives: top-dose activation (PINK1 increase), most hits filed as activators; active = well fitted activation curve with a large enough effect; inconclusive = small, poorly fitted or top-dose-only effect; cell line not stated here; also: % of control where 0% means no effect; nearly all actives have a fitted effect of over 65% in size
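PINK1 protein, normally rapidly degraded, was detected by immunofluorescence after 24 hour compound treatment of a stable cell line. Titration data (5 concentrations) came from laser-scanning cytometry, with CCCP-treated wells as controls.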
* = called active by the depositor; i = inactive; u = inconclusive; x = no result shown; [ ] = another dose, or the depositor's remark. Sampled rows, rich in hits. Any-hit rate of the full collection: about 5.8%. Unless noted, calls follow the shape of the dose curve; as a rule, active = well fitted curve in the direction sought with a large enough effect; inconclusive = small, poorly fitted or top-dose-only effect, or another doubt; inactive = no such curve, though single readings can be large; an effect the other way counts as inactive or inconclusive. Potency is read from the fitted curve at half-maximal effect.

SMILES	MCF10A rereplic	12-LOX inh	SW480 rerep	KB-3-1 cytotox	KB-V1 MDR tox	PINK1 expr mod
N#Cc1cccc2c1-c1ccccc1/C2=N/NC(N)=S	u	x	24.2%	u	u	-2.9%
O=C(CSc1nc2ncc(Br)cc2[nH]1)Nc1ccccc1-c1ccccc1	25.9µM*	1.8%	26.1%	i	u	u
Cc1ccc(NC(=O)COc2ccccc2)cc1Cl	u	x	0.4%	i	i	3.6%
O=C(Nc1ccc(OC(F)(F)F)cc1)c1cc(-c2ccc[nH]2)n[nH]1	x	15.8µM*	x	x	x	x
CCCCCN1CSC(=S)N(Cc2ccccc2)C1	u	u	u	u	u	5.6%
Cc1nccc(C(=O)NCC(O)c2ccccc2C(F)(F)F)n1 (centres undefined)	x	-4.2%	x	x	x	x
COc1ccccc1/C=C/C(=O)NCC(=O)N/N=C/c1cc(Br)ccc1OC	u	0.0%	13.8%	i	u	1.3%
c1ccc(CCNc2ncnc3c2nnn3Cc2ccccc2)cc1	u	8.8%	-6.0%	i	i	11.2µM*
Cc1ccc2nc(-c3ccccc3)cc(C(=O)N3CCN(CC(=O)NC4CC4)CC3)c2c1	x	2.1%	x	x	x	x
O=C(NCC1CCCO1)c1ccccc1OCc1ccc(Cl)cc1 (centres undefined)	6.8%	1.3%	2.7%	i	3.66µM*	-1.2%
COC(=O)C1=C(COc2ccc(C=O)cc2OC)NC(=O)NC1c1cc(C)ccc1C (centres undefined)	12.1%	-6.9%	0.4%	u	20.6µM*	-0.3%
CCN(CC)c1ccccc1/C=C/[n+]1ccc(CCCCI)c2ccccc21	x	x	x	3.66µM*	u	x
COc1cc(Cl)c(CC(=O)c2c[nH]c3ccccc23)cc1OC	18.8%	-2.7%	-1.4%	13µM*	u	13.1%
Cc1cccc2c1N(Cc1ccccc1OC(C)C)C(=O)C2=O	x	14.3%	x	x	x	x
COc1ccc(CN[C@H]2[C@H](O)[C@H](O)C[C@@H]2c2ccc(C(F)(F)F)cc2)cc1	x	47.2%[176 µM]	x	x	x	x
COc1ccccc1C(CNC(=O)c1cccc(NS(=O)(=O)c2ccc(C)c(F)c2)c1)N1CCCC1 (centres undefined)	2.6%	0.5%	-6.8%	i	i	0.5%
Nc1[nH]n(-c2ccccc2)c(=O)c1N=Nc1ccccc1[N+](=O)[O-]	17.2%	-2.5%	2.8%	i	u	10.6%
COc1ccccc1NC(=O)Cc1noc(CSc2nnc(C)n2C)n1	0.651µM*	3.7%	2.2%	i	i	1.7%
CCOC(=O)Nc1ccc(N2CCOCC2)c(S(=O)(=O)Nc2ccc(Cl)cc2)c1	u	3.2%	20.6µM*	i	u	5.5%
CC1CCN(c2ccc(-c3cccc(NC(=O)NC(C)C)c3)nn2)CC1	x	15.6%	x	x	x	x
Cc1ccc(C(C(=O)NC2CCCC2)N(C(=O)CCC(=O)Nc2cc(C)on2)c2ccccc2)cc1 (centres undefined)	0.4%	-23.3%	-1.3%	i	i	7.0%
O=C(NC1CCC(c2ccccc2)CC1)c1n[nH]c(=O)c2ccccc12 (centres undefined)	x	-20.1%	x	x	x	x
CCCCc1c(-c2ccccc2OC)ncn1CCc1ccccc1OC	x	-17.8%	x	u	8.2µM*	u
COC(=O)c1c(NC(=O)c2ccccc2)sc(C(=O)c2ccccc2)c1C	6.51µM*	483.9%	1.7%	u	u	-1.1%
Clc1ccccc1Cc1nc(-c2ccc(OC3CCNC3)cc2)no1 (centres undefined)	x	-2.9%	x	x	x	x
SMILES	MCF10A rereplic	12-LOX inh	SW480 rerep	KB-3-1 cytotox	KB-V1 MDR tox	PINK1 expr mod
COc1cc(/C=C(/C#N)C(=O)OC(C)C)cc(Cl)c1O	x	20µM*	x	x	x	x
CCCC(=O)N(c1ccc2oc(C)c(C(C)=O)c2c1)S(=O)(=O)c1ccc(CC)cc1	x	-21.7%	x	3.66µM*	2.91µM*	-0.1%
CCCCc1nnc(NC(=O)c2cc(=O)[nH]c3ccccc23)s1	x	-2.5%	x	x	x	x
COc1cc(C(=O)Nc2cccc(S(=O)(=O)N3CCCC3)c2)cc(OC)c1C	u	-15.9%	0.7%	u	23.1µM*	1.9%
CN(C)c1cc[n+](CC(=O)c2ccc(-c3ccccc3)cc2)cc1	9.6%	-3.8%	4.0%	u	i	25.1µM*
CC(NC(=O)C1CCN(CCOc2ccc(Cl)cc2)CC1)c1cccc2ccccc12 (centres undefined)	x	22.4µM*	x	i	i	0.6%
O=C(CSc1nc(C2CC2)nc2sc3c(c12)CCCC3)NCc1ccco1	16.4µM*	6.4%	1.1%	i	i	15.8%[38.3 µM]
Cc1oc(-c2ccccc2F)nc1CN1CCC(C(=O)NC2CCCCCCC2)CC1	8.3%	x	1.7%	i	11.6µM*	0.8%
CCOC(=O)c1cccc(NC(=O)c2ccc(-n3cnc(NC(=O)C(C)C)c3)cc2)c1	x	-20.8%	x	x	x	x
COc1ccc(C(CCNCc2ccc(OC(C)C)cc2)C(C)C)cc1 (centres undefined)	-11.6%	u	18.6%	i	14.6µM*	-2.7%
COc1cccc(S(=O)(=O)N2CCC3(CC2)C(OC)C(=O)N3c2cccc(F)c2)c1 (centres undefined)	x	-16.9%	x	x	x	x
O=c1c2ccccc2nc(/C=C/c2cccc([N+](=O)[O-])c2)n1CCO	-30.7%	-4.0%	-2.9%	i	u	4.7%
Cc1scc(-c2n[nH]c(=S)n2C(C)c2ccccc2)c1C (centres undefined)	10.3µM*	u	13.4%	u	u	11.8%
O=C1C2C3c4ccccc4C(Br)(c4ccccc43)C2C(=O)N1c1ccccc1O (centres undefined)	-6.9%	-15.2%	18.4µM*	i	i	0.9%
c1ccc(CNc2nc(CN3CCOCC3)nc3scc(-c4ccccc4)c23)cc1	-8.3%	5.2%	-13.2%	i	i	2.8%
C=C(C)C1CC=C(C)/C(=N/O)C1 (centres undefined)	x	23.1%	x	x	x	x
O=C(N/N=C/C=C/c1ccccc1)c1n[nH]c2c1CCC2	1.46µM*	491.6%	2.06µM*	1.3µM*	1.03µM*	12.5%
CCN(CC)c1ccc(-c2nn3c(-c4ccccc4OC)nnc3s2)cc1	u	x	1.3µM*	0.82µM*	1.46µM*	u
C/C(CC(=O)Nc1ccc(C)c(Cl)c1)=N\NC(=O)c1ccco1	18.4µM*	-2.5%	-2.3%	i	u	0.0%
Cc1cccc(C2CC(=O)Nc3cc4c(cc32)OCO4)c1 (centres undefined)	x	-9.6%	x	u	i	3.8%
N#Cc1cc(C(=O)c2ccccc2O)cn(-c2ccc(C(=O)O)cc2)c1=O	x	-0.2%	x	x	x	x
N#CC1=C(SCC(=O)c2ccc(Cl)cc2)NC2=C(C(=O)CCC2)C1c1ccco1 (centres undefined)	11.2µM*	4.8%	u	u	i	0.0%
CCc1ccc(NC(=O)N(CCCN2CCOCC2)Cc2cccs2)cc1	17.9%	-14.2%	16.0%	i	i	0.8%
O=C1CCCCCN1Sc1ccccc1	u	15.8µM*	u	u	i	-1.7%
COc1cc(C(=O)N/N=C(\C)Cc2ccccc2)cc(OC)c1OC	2.06µM*	11.7%	2.59µM*	i	i	3.8%

Screens as filed in PubChem BioAssay.
